Results published in paper PMC11006913.

How the values were obtained:
Test in all cases: PBM; 200 nM protein, PBS
Details in all cases: dsDNA, one strand shown
HESX1 [1] = target: HESX1 (Homo sapiens, UniProt Q9UBX0 95-180, R165K)
HESX1 [2] = target: HESX1 (Homo sapiens, UniProt Q9UBX0 95-180)
HOXB6 [3] = target: HOXB6 (Homo sapiens, UniProt P17509 132-218, K202E)
HOXA2 [4] = target: HOXA2 (Homo sapiens, UniProt O43364 129-215, R185T)
HOXA2 [5] = target: HOXA2 (Homo sapiens, UniProt O43364 129-215, R185K)
Sequence of HOXA2 (Homo sapiens, UniProt O43364 129-215, R185K) (O43364 129-215 R185K): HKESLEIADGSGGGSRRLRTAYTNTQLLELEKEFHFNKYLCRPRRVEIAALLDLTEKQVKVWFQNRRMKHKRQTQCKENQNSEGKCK

HESX1 [6] = target: HESX1 (Homo sapiens, UniProt Q9UBX0 95-180, R109Q)
Sequence of HESX1 (Homo sapiens, UniProt Q9UBX0 95-180, R109Q) (Q9UBX0 95-180 R109Q): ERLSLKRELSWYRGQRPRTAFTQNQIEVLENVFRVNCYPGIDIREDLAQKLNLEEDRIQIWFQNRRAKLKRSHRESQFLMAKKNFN

HESX1 [7] = target: HESX1 (Homo sapiens, UniProt Q9UBX0 95-180, P111T)
Sequence of HESX1 (Homo sapiens, UniProt Q9UBX0 95-180, P111T) (Q9UBX0 95-180 P111T): as the sequence (Q9UBX0 95-180 R109Q) above, with Q15R, P17T counted along it

HESX1 [8] = target: HESX1 (Homo sapiens, UniProt Q9UBX0 95-180, F115L)
Sequence of HESX1 (Homo sapiens, UniProt Q9UBX0 95-180, F115L) (Q9UBX0 95-180 F115L): as the sequence (Q9UBX0 95-180 R109Q) above, with Q15R, F21L counted along it

HOXA2 [9] = target: HOXA2 (Homo sapiens, UniProt O43364 129-215, Y150S)
Sequence of HOXA2 (Homo sapiens, UniProt O43364 129-215, Y150S) (O43364 129-215 Y150S): as the sequence (O43364 129-215 R185K) above, with Y22S, K57R counted along it

HOXA2 [10] = target: HOXA2 (Homo sapiens, UniProt O43364 129-215)
Sequence of HOXA2 (Homo sapiens, UniProt O43364 129-215) (O43364 129-215): as the sequence (O43364 129-215 R185K) above, with K57R counted along it

HOXB6 [11] = target: HOXB6 (Homo sapiens, UniProt P17509 132-218)
Sequence of HOXB6 (Homo sapiens, UniProt P17509 132-218) (P17509 132-218): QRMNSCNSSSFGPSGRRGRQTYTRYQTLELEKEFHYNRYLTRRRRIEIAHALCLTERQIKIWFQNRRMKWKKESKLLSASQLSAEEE

MSX2 [12] = target: MSX2 (Homo sapiens, UniProt P35548 130-214, R199I)
Sequence of MSX2 (Homo sapiens, UniProt P35548 130-214, R199I) (P35548 130-214 R199I): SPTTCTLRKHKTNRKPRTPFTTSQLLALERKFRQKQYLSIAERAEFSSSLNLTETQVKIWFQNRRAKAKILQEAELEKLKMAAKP

ALX3 [13] = target: ALX3 (Homo sapiens, UniProt O95076 139-225, N203Q)
Sequence of ALX3 (Homo sapiens, UniProt O95076 139-225, N203Q) (O95076 139-225 N203Q): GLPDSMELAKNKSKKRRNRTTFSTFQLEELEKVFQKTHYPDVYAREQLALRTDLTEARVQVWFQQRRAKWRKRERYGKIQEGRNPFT

PAX4 = target: T1, PAX4 (Homo sapiens, UniProt O43316 9-242, F177V)
T1 sequence: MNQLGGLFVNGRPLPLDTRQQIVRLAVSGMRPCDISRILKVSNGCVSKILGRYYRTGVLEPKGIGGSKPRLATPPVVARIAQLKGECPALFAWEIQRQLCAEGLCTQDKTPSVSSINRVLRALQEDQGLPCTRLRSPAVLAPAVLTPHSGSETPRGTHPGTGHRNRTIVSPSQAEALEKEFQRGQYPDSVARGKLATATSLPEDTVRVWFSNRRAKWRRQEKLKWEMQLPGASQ

MSX2 [14] = target: MSX2 (Homo sapiens, UniProt P35548 130-214)
Sequence of MSX2 (Homo sapiens, UniProt P35548 130-214) (P35548 130-214): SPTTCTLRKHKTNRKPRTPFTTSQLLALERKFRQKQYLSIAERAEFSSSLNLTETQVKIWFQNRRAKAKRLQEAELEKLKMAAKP

MSX2 [15] = target: MSX2 (Homo sapiens, UniProt P35548 130-214, F161Y)
Sequence of MSX2 (Homo sapiens, UniProt P35548 130-214, F161Y) (P35548 130-214 F161Y): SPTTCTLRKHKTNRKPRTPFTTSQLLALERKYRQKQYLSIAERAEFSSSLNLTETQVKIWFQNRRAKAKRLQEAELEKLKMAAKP

ALX3 [16] = target: ALX3 (Homo sapiens, UniProt O95076 139-225, N203S)
Sequence of ALX3 (Homo sapiens, UniProt O95076 139-225, N203S) (O95076 139-225 N203S): as the sequence (O95076 139-225 N203Q) above, with Q65S counted along it

ALX4 [17] = target: ALX4 (Homo sapiens, UniProt Q9H161 200-286)
Sequence of ALX4 (Homo sapiens, UniProt Q9H161 200-286) (Q9H161 200-286): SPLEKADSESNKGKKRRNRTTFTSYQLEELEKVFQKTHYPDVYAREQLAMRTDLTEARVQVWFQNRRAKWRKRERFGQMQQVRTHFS

ALX4 [18] = target: ALX4 (Homo sapiens, UniProt Q9H161 200-286, Q225E)
Sequence of ALX4 (Homo sapiens, UniProt Q9H161 200-286, Q225E) (Q9H161 200-286 Q225E): as the sequence (Q9H161 200-286) above, with Q26E counted along it

HOXC10 [19] = target: HOXC10 (Homo sapiens, UniProt Q9NYD6 254-340)
Sequence of HOXC10 (Homo sapiens, UniProt Q9NYD6 254-340) (Q9NYD6 254-340): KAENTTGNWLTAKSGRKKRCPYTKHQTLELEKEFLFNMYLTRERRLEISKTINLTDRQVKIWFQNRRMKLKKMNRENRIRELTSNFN

ALX1 [20] = target: ALX1 (Homo sapiens, UniProt Q15699 118-204, L144V)
Sequence of ALX1 (Homo sapiens, UniProt Q15699 118-204, L144V) (Q15699 118-204 L144V): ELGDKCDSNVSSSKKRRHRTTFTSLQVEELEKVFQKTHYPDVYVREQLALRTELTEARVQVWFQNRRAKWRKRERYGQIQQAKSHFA

ALX1 [21] = target: ALX1 (Homo sapiens, UniProt Q15699 118-204, L144R)
Sequence of ALX1 (Homo sapiens, UniProt Q15699 118-204, L144R) (Q15699 118-204 L144R): as the sequence (Q15699 118-204 L144V) above, with V27R counted along it

HOXC10 [22] = target: HOXC10 (Homo sapiens, UniProt Q9NYD6 254-340, K271E)
Sequence of HOXC10 (Homo sapiens, UniProt Q9NYD6 254-340, K271E) (Q9NYD6 254-340 K271E): as the sequence (Q9NYD6 254-340) above, with K18E counted along it

ALX1 [23] = target: ALX1 (Homo sapiens, UniProt Q15699 118-204)
Sequence of ALX1 (Homo sapiens, UniProt Q15699 118-204) (Q15699 118-204): as the sequence (Q15699 118-204 L144V) above, with V27L counted along it

NKX2-6 = target: T2, NKX2-6 (Homo sapiens, UniProt A6NCS4 118-204, R150C)
T2 sequence: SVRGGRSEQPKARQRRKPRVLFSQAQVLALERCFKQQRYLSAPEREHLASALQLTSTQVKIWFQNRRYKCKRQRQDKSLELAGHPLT

Sequence of HESX1 (Homo sapiens, UniProt Q9UBX0 95-180, R165K) (Q9UBX0 95-180 R165K): as the sequence (Q9UBX0 95-180 R109Q) above, with Q15R, R71K counted along it
Sequence of HOXB6 (Homo sapiens, UniProt P17509 132-218, K202E) (P17509 132-218 K202E): as the sequence (P17509 132-218) above, with K71E counted along it
Sequence of HESX1 (Homo sapiens, UniProt Q9UBX0 95-180) (Q9UBX0 95-180): as the sequence (Q9UBX0 95-180 R109Q) above, with Q15R counted along it
Sequence of HOXA2 (Homo sapiens, UniProt O43364 129-215, R185T) (O43364 129-215 R185T): as the sequence (O43364 129-215 R185K) above, with K57T counted along it

Question: ATTATAGC was tested. Which binding signal (HESX1 [1]) did it give?
Answer: The binding signal was 8.55 upbm affinity estimate (log intensity, higher = more binding, comparable within an allelic series).

Question: What about the binding signal (HESX1 [2]) of the same sequence?
Answer: The binding signal was 8.71 upbm affinity estimate (log intensity, higher = more binding, comparable within an allelic series).

Question: Which binding signal (HESX1 [1]) does the source give for CAGGCCGG here?
Answer: The binding signal was 6.44 upbm affinity estimate (log intensity, higher = more binding, comparable within an allelic series).

Question: And the binding signal (HOXB6 [3])?
Answer: Its binding signal is 8.91 upbm affinity estimate (log intensity, higher = more binding, comparable within an allelic series).

Question: And the binding signal (HESX1 [2])?
Answer: The binding signal was 6.33 upbm affinity estimate (log intensity, higher = more binding, comparable within an allelic series).

Question: What about the binding signal (HOXA2 [4]) of the same sequence?
Answer: Its binding signal is 7.05 upbm affinity estimate (log intensity, higher = more binding, comparable within an allelic series).

Question: And the binding signal (HOXA2 [5])?
Answer: The binding signal was 10.1 upbm affinity estimate (log intensity, higher = more binding, comparable within an allelic series).

Question: And the binding signal (HESX1 [6])?
Answer: The binding signal was 6.48 upbm affinity estimate (log intensity, higher = more binding, comparable within an allelic series).

Question: And the binding signal (HESX1 [7])?
Answer: Its binding signal is 6.33 upbm affinity estimate (log intensity, higher = more binding, comparable within an allelic series).

Question: What about the binding signal (HESX1 [8]) of the same sequence?
Answer: The binding signal was 6.4 upbm affinity estimate (log intensity, higher = more binding, comparable within an allelic series).

Question: What about the binding signal (HOXA2 [9]) of the same sequence?
Answer: The binding signal was 10.3 upbm affinity estimate (log intensity, higher = more binding, comparable within an allelic series).

Question: What about the binding signal (HOXA2 [10]) of the same sequence?
Answer: The binding signal was 7.13 upbm affinity estimate (log intensity, higher = more binding, comparable within an allelic series).

Question: And the binding signal (HOXB6 [11])?
Answer: Its binding signal is 8.84 upbm affinity estimate (log intensity, higher = more binding, comparable within an allelic series).

Question: TAATTGTA was tested. Which binding signal (HESX1 [1]) did it give?
Answer: Its binding signal is 11.4 upbm affinity estimate (log intensity, higher = more binding, comparable within an allelic series).

Question: And the binding signal (HOXB6 [3])?
Answer: Its binding signal is 10 upbm affinity estimate (log intensity, higher = more binding, comparable within an allelic series).

Question: What about the binding signal (HESX1 [2]) of the same sequence?
Answer: Its binding signal is 11.8 upbm affinity estimate (log intensity, higher = more binding, comparable within an allelic series).

Question: And the binding signal (MSX2 [12])?
Answer: The binding signal was 12.5 upbm affinity estimate (log intensity, higher = more binding, comparable within an allelic series).

Question: And the binding signal (ALX3 [13])?
Answer: Its binding signal is 8.59 upbm affinity estimate (log intensity, higher = more binding, comparable within an allelic series).

Question: And the binding signal (PAX4)?
Answer: Its binding signal is 10.5 upbm affinity estimate (log intensity, higher = more binding, comparable within an allelic series).

Question: And the binding signal (MSX2 [14])?
Answer: The binding signal was 13.6 upbm affinity estimate (log intensity, higher = more binding, comparable within an allelic series).

Question: What about the binding signal (HESX1 [6]) of the same sequence?
Answer: Its binding signal is 8.46 upbm affinity estimate (log intensity, higher = more binding, comparable within an allelic series).

Question: What about the binding signal (HESX1 [7]) of the same sequence?
Answer: Its binding signal is 10.1 upbm affinity estimate (log intensity, higher = more binding, comparable within an allelic series).

Question: And the binding signal (MSX2 [15])?
Answer: Its binding signal is 13.3 upbm affinity estimate (log intensity, higher = more binding, comparable within an allelic series).

Question: And the binding signal (HESX1 [8])?
Answer: The binding signal was 7.75 upbm affinity estimate (log intensity, higher = more binding, comparable within an allelic series).

Question: What about the binding signal (ALX3 [16]) of the same sequence?
Answer: Its binding signal is 8.7 upbm affinity estimate (log intensity, higher = more binding, comparable within an allelic series).

Question: What does the source list for AATGAGAG?
Answer: binding signal (HESX1 [1]): 7.5 upbm affinity estimate (log intensity, higher = more binding, comparable within an allelic series); binding signal (HESX1 [2]): 7.55 upbm affinity estimate (log intensity, higher = more binding, comparable within an allelic series)

Question: GAGCAGCC was tested. Which binding signal (HESX1 [1]) did it give?
Answer: The binding signal was 6.52 upbm affinity estimate (log intensity, higher = more binding, comparable within an allelic series).

Question: What about the binding signal (ALX4 [17]) of the same sequence?
Answer: Its binding signal is 8.07 upbm affinity estimate (log intensity, higher = more binding, comparable within an allelic series).

Question: And the binding signal (ALX4 [18])?
Answer: The binding signal was 8.24 upbm affinity estimate (log intensity, higher = more binding, comparable within an allelic series).

Question: And the binding signal (HESX1 [2])?
Answer: The binding signal was 6.51 upbm affinity estimate (log intensity, higher = more binding, comparable within an allelic series).

Question: What about the binding signal (HESX1 [6]) of the same sequence?
Answer: The binding signal was 6.47 upbm affinity estimate (log intensity, higher = more binding, comparable within an allelic series).

Question: And the binding signal (HESX1 [7])?
Answer: The binding signal was 6.43 upbm affinity estimate (log intensity, higher = more binding, comparable within an allelic series).

Question: And the binding signal (HESX1 [8])?
Answer: The binding signal was 6.53 upbm affinity estimate (log intensity, higher = more binding, comparable within an allelic series).

Question: How did the binding signal (HESX1 [1]) turn out when ATGTTAAT was run?
Answer: Its binding signal is 8.98 upbm affinity estimate (log intensity, higher = more binding, comparable within an allelic series).

Question: And the binding signal (HESX1 [2])?
Answer: Its binding signal is 9.41 upbm affinity estimate (log intensity, higher = more binding, comparable within an allelic series).

Question: Which results are given for AGAGCTCT?
Answer: binding signal (HESX1 [1]): 6.34 upbm affinity estimate (log intensity, higher = more binding, comparable within an allelic series); binding signal (HOXC10 [19]): 10 upbm affinity estimate (log intensity, higher = more binding, comparable within an allelic series); binding signal (HESX1 [2]): 6.42 upbm affinity estimate (log intensity, higher = more binding, comparable within an allelic series); binding signal (ALX1 [20]): 6.52 upbm affinity estimate (log intensity, higher = more binding, comparable within an allelic series); binding signal (ALX1 [21]): 6.57 upbm affinity estimate (log intensity, higher = more binding, comparable within an allelic series); binding signal (HOXC10 [22]): 10.1 upbm affinity estimate (log intensity, higher = more binding, comparable within an allelic series); binding signal (HESX1 [6]): 6.48 upbm affinity estimate (log intensity, higher = more binding, comparable within an allelic series); binding signal (HESX1 [7]): 6.53 upbm affinity estimate (log intensity, higher = more binding, comparable within an allelic series); binding signal (HESX1 [8]): 6.38 upbm affinity estimate (log intensity, higher = more binding, comparable within an allelic series); binding signal (ALX1 [23]): 6.26 upbm affinity estimate (log intensity, higher = more binding, comparable within an allelic series)

Question: Which binding signal (HESX1 [1]) does the source give for AAATATTA here?
Answer: The binding signal was 8.45 upbm affinity estimate (log intensity, higher = more binding, comparable within an allelic series).

Question: And the binding signal (HESX1 [2])?
Answer: The binding signal was 8.54 upbm affinity estimate (log intensity, higher = more binding, comparable within an allelic series).

Question: For CACGGCGG, which binding signal (HESX1 [1]) is on record?
Answer: The binding signal was 6.53 upbm affinity estimate (log intensity, higher = more binding, comparable within an allelic series).

Question: And the binding signal (HOXB6 [3])?
Answer: The binding signal was 9.01 upbm affinity estimate (log intensity, higher = more binding, comparable within an allelic series).

Question: And the binding signal (HESX1 [2])?
Answer: The binding signal was 6.43 upbm affinity estimate (log intensity, higher = more binding, comparable within an allelic series).

Question: And the binding signal (HESX1 [6])?
Answer: The binding signal was 6.49 upbm affinity estimate (log intensity, higher = more binding, comparable within an allelic series).

Question: What about the binding signal (HESX1 [7]) of the same sequence?
Answer: Its binding signal is 6.56 upbm affinity estimate (log intensity, higher = more binding, comparable within an allelic series).

Question: And the binding signal (HESX1 [8])?
Answer: Its binding signal is 6.49 upbm affinity estimate (log intensity, higher = more binding, comparable within an allelic series).

Question: And the binding signal (HOXB6 [11])?
Answer: Its binding signal is 8.99 upbm affinity estimate (log intensity, higher = more binding, comparable within an allelic series).

Question: With CACGGCTG as the sequence, how does the binding signal (HESX1 [1]) read?
Answer: Its binding signal is 6.44 upbm affinity estimate (log intensity, higher = more binding, comparable within an allelic series).

Question: What about the binding signal (ALX4 [17]) of the same sequence?
Answer: The binding signal was 7.95 upbm affinity estimate (log intensity, higher = more binding, comparable within an allelic series).

Question: What about the binding signal (ALX4 [18]) of the same sequence?
Answer: Its binding signal is 7.97 upbm affinity estimate (log intensity, higher = more binding, comparable within an allelic series).

Question: What about the binding signal (HESX1 [2]) of the same sequence?
Answer: The binding signal was 6.33 upbm affinity estimate (log intensity, higher = more binding, comparable within an allelic series).

Question: And the binding signal (NKX2-6)?
Answer: Its binding signal is 9.52 upbm affinity estimate (log intensity, higher = more binding, comparable within an allelic series).

Question: And the binding signal (ALX1 [20])?
Answer: The binding signal was 6.21 upbm affinity estimate (log intensity, higher = more binding, comparable within an allelic series).

Question: What about the binding signal (ALX1 [21]) of the same sequence?
Answer: Its binding signal is 6.3 upbm affinity estimate (log intensity, higher = more binding, comparable within an allelic series).

Question: What about the binding signal (HESX1 [6]) of the same sequence?
Answer: The binding signal was 6.53 upbm affinity estimate (log intensity, higher = more binding, comparable within an allelic series).

Question: What about the binding signal (HESX1 [7]) of the same sequence?
Answer: The binding signal was 6.39 upbm affinity estimate (log intensity, higher = more binding, comparable within an allelic series).

Question: What about the binding signal (HESX1 [8]) of the same sequence?
Answer: Its binding signal is 6.49 upbm affinity estimate (log intensity, higher = more binding, comparable within an allelic series).

Question: And the binding signal (ALX1 [23])?
Answer: The binding signal was 6.11 upbm affinity estimate (log intensity, higher = more binding, comparable within an allelic series).
